Source: PubChem BioAssay
Shown are actives, neighbours in structure and some others; about 2.4% of the full set was active somewhere.
D2 PAM-1 – HTS Assay for Positive Allosteric Modulators of the Human D2 Dopamine Receptor: Primary Screen for Potentiators; D(2) dopamine receptor (Homo sapiens), P14416; HEK293 T-REx D2, calcium flux, EC20 dopamine potentiation; AID 485347, 2010; potentiation, % at 10 µM; actives 0.34% (n = 340,000);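 active means potentiation over 3 SD above the plate norm, cut at about 30% in these data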; further: 0% is about no effect
Target sequence (P14416 whole entry, looked up): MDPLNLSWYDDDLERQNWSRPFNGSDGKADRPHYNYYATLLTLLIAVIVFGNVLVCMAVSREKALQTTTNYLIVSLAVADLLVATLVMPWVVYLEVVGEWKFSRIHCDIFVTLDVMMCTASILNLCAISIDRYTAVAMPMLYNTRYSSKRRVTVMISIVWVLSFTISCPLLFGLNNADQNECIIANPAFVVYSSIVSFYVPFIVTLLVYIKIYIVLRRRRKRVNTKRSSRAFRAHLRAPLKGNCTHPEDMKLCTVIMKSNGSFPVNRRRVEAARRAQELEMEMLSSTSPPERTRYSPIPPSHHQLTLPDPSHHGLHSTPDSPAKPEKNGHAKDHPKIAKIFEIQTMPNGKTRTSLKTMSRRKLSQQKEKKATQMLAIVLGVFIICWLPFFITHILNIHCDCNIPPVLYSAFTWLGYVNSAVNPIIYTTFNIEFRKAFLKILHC
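Tetracycline-induced HEK293 T-REx cells force-coupled to calcium signalling expressed D2; compounds were pin-added after a 10 s baseline, read kinetically 180 s, then an EC20 dopamine challenge followed with a further 180 s calcium read.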
D2 antag – HTS Assay for Allosteric Antagonists of the Human D2 Dopamine Receptor: Primary Screen for Antagonists | inhibition, % at 10 µM | AID 485344, 2010 | D(2) dopamine receptor (Homo sapiens), P14416 | actives 2% (n = 340,000) | HEK293 TREx D2 cells, calcium flux, dopamine EC80; in the data active means inhibition above about 30%; inactive means below that, where a call was filed; further: 0% is about no effect
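Antagonism is scored as inhibition of an EC80 dopamine-evoked calcium signal in a force-coupled, tetracycline-inducible HEK293 T-REx D2 line, with compound present 180 s before agonist.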
D2 ag-1 – Beta-Arrestin HTS for Positive Allosteric Modulators of the Human D2 Dopamine Receptor: Agonists | DiscoveRx PathHunter D2 beta-arrestin, luminescence, 90 min; 100% = 57 uM dopamine signal | activation, % (no concentration beside the values) | actives 0.084% (n = 360,000) | AID 624465, 2012; in the data active means activation above about 40%; inconclusive means between about 15% and that limit
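DiscoveRx PathHunter D2 beta-arrestin cells (2,100/well) attached overnight, then compound-stimulated 90 min at 37 C in HBSS/10 mM HEPES/0.1% Tween-20 buffer; beta-galactosidase complementation read by luminescence after 1 h at ambient temperature. Dopamine 57 uM final (EC100) as control.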
D2 PAM-2 – Beta-Arrestin HTS for Positive Allosteric Modulators of the Human D2 Dopamine Receptor: Potentiators | D(2) dopamine receptor (Homo sapiens), P14416 | actives 0.23% (n = 360,000) | DiscoveRx D2 beta-arrestin cells, luminescence, 90 min; 100% = 57 uM dopamine signal | AID 624464, 2012 | potentiation, % (concentration not given with the values); in the data active means potentiation above about 50%; inconclusive means mostly about 30% to 49%
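PathHunter beta-arrestin assay in DiscoveRx D2 cells. Compounds were added with an EC20 of dopamine (50 nM final) for 90 min at 37 deg C. Luminescence was read 1 h after detection reagent, with 57 uM dopamine as the EC100 control.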
D2 ag-2 – HTS Assay for Allosteric Agonists of the Human D2 Dopamine Receptor: Primary Screen for Agonists | activation, % at 2 µM | D(2) dopamine receptor (Homo sapiens), P14416 | actives 0.53% (n = 340,000) | HEK293 T-REx D2 cells, calcium flux agonist mode;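 active means activation over 3 SD above normal in the single-dose calcium agonist read, cut at about 30% in these data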; further: 0% is about no effect
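Tetracycline-induced HEK293 T-REx cells with force-coupled D2 receptor, plated overnight at 30 C, loaded with no-wash calcium dye. After a 10 s baseline, compound was pin-added and calcium flux read kinetically for 180 s; calcium rises flagged agonists.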
Numbers without * were called inactive; ? = inconclusive; . = no result given; ! = repeats disagree.

SMILES | D2 PAM-1 | D2 antag | D2 ag-1 | D2 PAM-2 | D2 ag-2
COc1cc(OC)c(N(C)C(=O)c2cc3c(s2)-c2ccccc2OC3)cc1Cl | -8.1 | . | . | . | 0.3
CC1=C(C(=O)OCc2ccccc2)C(c2ccccc2)NC(=O)N1 (stereo not given) | 5.0 | 3.3 | 13.9 | 52.6* | -0.1
Cc1cc(Cl)ccc1OCCCC(=O)N1CCN(C)CC1 | -12.1 | 32.2* | -0.2 | -26.8 | -0.6
Cn1c(CCN2CCCC2)nc2cc(NS(=O)(=O)c3ccc(Cl)cc3)ccc21 | -5.9 | 2.7 | 1.2 | -28.1 | -0.1
O=C1CC(NS(=O)(=O)c2ccc([N+](=O)[O-])cc2)CN1c1cccc(F)c1 (stereo not given) | 42.3* | -7.2 | 7.5 | 21.9 | 0.3
CCOC(=O)C1(Cc2ccccc2C)CCCN(C(=O)c2cc(C3CC3)[nH]n2)C1 (stereo not given) | -6.7 | 31.7* | 0.7 | 1.5 | 0.5
COc1ccc(NC(=O)Nc2nnc(-c3ccccc3F)s2)cc1 | -0.3 | 41.3* | -0.1 | -2.5 | 1.9
CCOC(=O)c1ccc(NC(=O)CCn2c(=O)c3cccn3c3ccccc32)cc1 | 10.7 | . | . | . | -0.5
CN(c1ccc(C(=O)NCC2CCCO2)cc1)S(=O)(=O)c1ccc(Cl)cc1 (stereo not given) | . | . | 0.3 | -12.8 | .
CCCCc1ccc(NC(=O)Cn2nnc3sc4c(c3c2=O)CCC(C)C4)cc1 (stereo not given) | -0.5 | . | . | . | 0.7
CCS(=O)(=O)Nc1ccc2[nH]c(=O)[nH]c2c1 | -7.2 | 32.8* | -5.0 | 1.0 | 3.3
Fc1ccc(-c2csc(=S)[nH]2)cc1 | -2.4 | 31.0* | -1.9 | -3.7 | -0.3
CCSc1nnc2c(n1)OC1(CCCC1)Nc1ccccc1-2 | 1.0 | 38.7* | -2.0 | 1.0 | -1.6
C=CCc1ccccc1OCCNCCCOC | -22.0 | 69.1* | -5.8 | -32.2 | 0.1
N#Cc1ccc(C(=O)CN2CCN(c3ccccc3)CC2)cc1 | -22.7 | 16.2 | -1.7 | -13.8 | 35.1*
CN1/C(=C\C=C(C#N)C#N)C(C)(C)c2ccccc21 | 1.6 | 24.1 | 0.7 | 0.4 | 5.5
C=C(C)Cn1c(SCC(=O)O)nnc1-c1ccccc1 | 4.5 | -6.4 | 0.6 | -1.1 | -0.7
Cc1nc(-c2ccc(F)cc2)c(CC(=O)N(C)CC(=O)Nc2ccc(Br)cc2C)s1 | -25.1 | 58.5* | -4.1 | -5.1 | 0.7
CCOc1ccc(OCC)c(NC(=O)C2CCN(c3nnc(-n4cccc4)s3)CC2)c1 | -3.2 | . | . | . | .
COC(=O)c1cc2occc2n1Cc1ccc(F)cc1Cl | -4.5 | . | . | . | 0.2
CSCCC(NC(=O)c1ccc(Cl)cc1)C(=O)OCC(=O)N1CCCC1=O (stereo not given) | -10.9 | 1.4 | -0.7 | 2.3 | 1.3
Cc1cccc(NC(=S)NCC(c2ccccc2)N(C)C)c1 (stereo not given) | . | 38.4* | -1.1 | -12.2 | -0.4
O=C(CN1CCN(c2ccccc2F)CC1)c1ccc(O)c(O)c1 | -22.0 | 8.7 | 10.5 | -14.9 | 61.1*
Nc1c(C(=O)c2cccs2)oc2ccccc12 | -6.2 | -10.0 | -1.9 | -6.4 | -0.1
O=C(CSc1nnc(-c2ccccc2)c(-c2ccccc2)n1)N1CCc2ccccc21 | -2.3 | 69.0* | 0.5 | -4.4 | -0.6
SMILES | D2 PAM-1 | D2 antag | D2 ag-1 | D2 PAM-2 | D2 ag-2
O=C(CN1CCN(C(c2ccccc2)c2ccccc2)CC1)N1CCN(c2ccccc2)CC1 | -14.8 | -10.1 | -6.3 | -32.0 | -0.6
CCc1cc(=S)n2c([nH]c3ccccc32)c1C#N | 31.7* | 12.3 | 2.4 | 4.6 | 1.4
COc1cccc(-c2oc3ccc(C)cc3c(=O)c2O)c1 | -13.7 | . | . | . | 3.8
O=C(NCC1CCCO1)c1cccc(S(=O)(=O)N2CCCCC2)c1 (stereo not given) | 3.7 | 30.9* | -1.0 | 7.7 | 0.4
Cc1ccc(S(=O)(=O)c2cc3c(=O)n4ccccc4nc3n(C)c2=N)cc1C | 36.4* | 3.6 | -3.0 | -3.1 | -0.3
CN(C)S(=O)(=O)c1ccc(Cl)c(NC(=O)C2CCN(S(=O)(=O)c3cccs3)CC2)c1 | -19.1 | 31.1* | -1.5 | -5.2 | 0.2
CC(C(=O)Nc1cc(Cl)cc(Cl)c1)N1CCCC1 (stereo not given) | -29.6 | 89.1* | -0.9 | -12.3 | 2.0
CCN1CCc2c(C#N)c(NCc3ccccc3)nc(N(CC)CC)c2C1 | -7.8 | 45.8* | -1.6 | -37.3 | 2.6
O=C(NCc1nc2ccccc2[nH]1)c1cccc(S(=O)(=O)N2CCOCC2)c1 | -1.6 | 37.8* | -2.7 | -9.1 | 0.2
Cc1cccc(-c2nc3scc(CCNC(=O)c4ccccc4Cl)n3n2)c1 | -1.1 | . | . | . | -0.2
Cc1ccc(-c2cnc(-c3ccncc3)o2)cc1 | 6.4 | 32.3* | 1.9 | -5.2 | 0.3
COc1ccc(C2Nc3ccccc3C(=O)N2Cc2ccccc2)cc1CN1CCOCC1 (stereo not given) | 3.5 | -3.2 | -2.9 | -7.3 | 0.3
COCCCNc1nc2c(S(=O)(=O)c3ccc(C)c(C)c3)nnn2c2ccc(Cl)cc12 | -18.7 | . | . | . | 0.6
CCCn1c(=NC(=O)c2cc3ccccc3o2)c(C(=O)OCC)cc2c(=O)n3ccccc3nc21 | 11.9 | . | . | . | 0.3
Cc1c(C(=O)O)sc(S(=O)(=O)N2CCN(C(=O)CC(C)c3ccccc3)CC2)c1C(=O)O (stereo not given) | . | . | -2.8 | -11.9 | .
Cc1cccc(N2CCN(CC3CCCCC3)CC2)c1C | -37.6 | 73.3* | -3.9 | -5.0 | 0.5
Cc1ccc(NC(=O)c2ccc3c(O)c(S(=O)(=O)c4ccccc4)c(=O)[nH]c3c2)cc1Cl | -5.9 | . | . | . | 0.1
CC1CCN(S(=O)(=O)c2ccc3ncn(CC(=O)N4CCN(C)CC4)c(=O)c3c2)CC1 | 12.2 | 48.4* | -4.5 | -3.9 | -0.1
O=C(CN1CCN(c2ccccc2)CC1)N1CCc2ccccc21 | -25.0 | -12.2 | 0.9 | -24.4 | 1.1
CC(C)(C)C(=O)Nc1ccccc1C(=O)OCc1cc(=O)n2ccsc2n1 | 3.3 | . | . | . | 2.4
CCCN1C(=O)/C(=C/c2c(N3CCNC(=O)C3CC(=O)OCC)nc3c(C)cccn3c2=O)SC1=S (stereo not given) | -4.0 | 3.9 | -1.3 | 4.0 | 80.9*
CCCc1nn2c(=O)cc(COC(=O)c3cccc(NC(=O)c4cccs4)c3)nc2s1 | 5.3 | . | . | . | 1.7
CCCCNC(=O)CN1CCN(c2ncc(NC(=O)c3ccc(Cl)cc3)cc2C(=O)O)CC1 | -2.0 | . | . | . | 0.4
COc1cccc(CN2CCN(C3CCN(c4ccccc4F)CC3)CC2CCO)c1 (stereo not given) | -22.6 | 8.1 | -2.4 | -16.4 | 3.2
COc1ccc2oc(=O)c(-c3nc(-c4cc(OC)c(OC)c(OC)c4)no3)cc2c1 | -4.1 | . | . | . | 0.7
